In ChEMBL document CHEMBL3433997, “St. Jude Leishmania screening dataset” (2016):

Columns and labels:
Format in all cases: functional
[1] = target: Solute carrier family 2, facilitated glucose transporter member 1 (Homo sapiens) (UniProt P11166); experiment: ST_JUDE_LEISH: Cytotoxicity at 2uM final concentration against transgenic Leishmania Mexicana promastigotes LmGLUT1 that are glucose transport deficient and complemented with the human glucose transporter GLUT1. Activity is measured by DNA content using SYBR green in vitro
[2] = target: Hexose transporter 1 (Plasmodium falciparum) (UniProt O97467); experiment: ST_JUDE_LEISH: Cytotoxicity at 2uM final concentration against transgenic Leishmania Mexicana promastigotes LmPfHT that are glucose transport deficient and complemented with the Plasmodium falciparum hexose transporter. Activity is measured by DNA content using SYBR green in vitro
[3] = target: Glucose transporter (Leishmania mexicana) (UniProt O61059); experiment: ST_JUDE_LEISH: Cytotoxicity at 2uM final concentration against transgenic Leishmania Mexicana promastigotes LmGT2 that are glucose transport deficient and complemented with the L. Mexicana glucose transporter 2. Activity is measured by DNA content using SYBR green in vitro

Chain of Solute carrier family 2, facilitated glucose transporter member 1 (Homo sapiens) (P11166 whole entry): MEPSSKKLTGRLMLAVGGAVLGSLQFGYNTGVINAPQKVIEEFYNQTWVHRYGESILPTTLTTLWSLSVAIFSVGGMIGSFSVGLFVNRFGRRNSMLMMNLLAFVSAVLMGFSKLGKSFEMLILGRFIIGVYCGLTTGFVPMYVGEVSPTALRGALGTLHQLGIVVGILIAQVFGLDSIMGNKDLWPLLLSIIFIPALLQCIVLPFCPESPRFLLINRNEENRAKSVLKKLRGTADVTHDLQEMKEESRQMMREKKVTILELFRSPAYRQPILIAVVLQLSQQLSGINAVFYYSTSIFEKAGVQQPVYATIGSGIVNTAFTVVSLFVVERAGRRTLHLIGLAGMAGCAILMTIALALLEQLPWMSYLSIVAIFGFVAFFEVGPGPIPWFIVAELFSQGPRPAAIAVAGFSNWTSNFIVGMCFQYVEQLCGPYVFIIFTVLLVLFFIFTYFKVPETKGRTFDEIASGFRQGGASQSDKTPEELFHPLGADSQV

Structure (SMILES)	inhibition [1]	inhibition [2]	inhibition [3]
Nc1ccc2nc(C=Cc3ccc(Cl)cc3)[nH]c2c1	3.56%	3.93%	5.14%
COc1ccc(C2N=C(N)N=C(N)N2c2ccc(Cl)cc2)cc1OC (stereo unspecified)	2.61%	2.52%	2.93%
COc1ccc2nccc([C@@H](O)CN3CCC(NCCOc4ccc(F)cc4[N+](=O)[O-])CC3)c2c1	-1.59%	-1%	1.61%
COc1cc(C=CC(=O)N2CCN(Cc3cccc(C)c3)CC2)ccc1OCc1c(C)noc1C	8.31%	6.88%	6.13%
Cc1cc(NCCc2ccccc2)nc(NC(=N)Nc2ccccc2Cl)n1	9.69%	7.74%	7.34%
O=C(NC1CCC(N2CCC(O)(c3ccc(F)cc3)CC2)CC1)c1cc2ccccc2[nH]1 (stereo unspecified)	1.2%	2.62%	-0.31%
O=C(NCCCCN1CCC(c2ccc([N+](=O)[O-])cc2)CC1)c1ccc(NC(=O)c2ccc(Cl)cc2)cc1	4.18%	1.35%	4.06%
COc1ccc(C(=O)CCC(=O)N(Cc2ccc(-c3ccc(CNCCc4ccc(S(C)(=O)=O)cc4)cn3)cc2)Cc2ccc3c(c2)OCO3)cc1F	1.12%	-0.05%	-0.58%
COc1cccc(Nc2nc(N)c3ccccc3n2)c1	22.4%	18.8%	7.62%
CC(Cc1ccc(OCCN2CCN(c3ccc(Cl)cc3)CC2)cc1)NCC(O)c1cccc(C(F)(F)F)c1 (stereo unspecified)	-2.36%	-1.57%	0.07%
O=C(/C=C/c1ccc(-c2nc3ccc(Cl)cc3[nH]2)cc1)NC1CCN(Cc2ccccc2)CC1	1.24%	1.66%	3.7%
Cc1ccccc1C1CCN(C2CCC(NC(=O)/C=C/c3cc(C(F)(F)F)ccc3F)CC2)CC1 (stereo unspecified)	2.67%	2.98%	3.34%
CC1CN(c2cnn(Cc3ccc(NC(=O)Nc4ccc(-c5ccccc5)cc4)cc3)c(=O)c2Cl)CC(C)N1 (stereo unspecified)	1.43%	0.34%	-1.78%
COc1ccc(-n2ccnc2)cc1CNC1CCN(CC2Cn3c(=O)ccc4ccc(F)c2c43)CC1 (stereo unspecified)	4.7%	4.54%	5.24%
COc1ccc(S(=O)(=O)Nc2cc(Br)cc3c2OCCC3)cc1N1CCN(C(=O)C(Cl)(Cl)Cl)CC1	-1.16%	-1.14%	-0.3%
CCNc1cc(C(=O)N[C@@H](Cc2ccccc2)[C@H](O)CNCc2cccc(OC)c2)c(OC)c(N2CCCCS2(=O)=O)c1	1.6%	2.79%	2.16%
O=C(Nc1ccc(C(F)(F)F)cc1)NC1CCN(c2ccnc3ccccc23)C1 (stereo unspecified)	8.02%	7.55%	7.55%
COc1ccc2c(c1)OC(C)(C)CC2=NOS(=O)(=O)c1ccc(C)cc1	2.81%	0.98%	2%
O=C(/C=C/c1ccc(Cl)c(Cl)c1)NCCCCCCN1CCN(C(=O)Nc2cc(F)cc(F)c2)CC1	5.47%	5.75%	7.38%
O=C(/C=N/O)Nc1ccccc1[N+](=O)[O-]	-1.31%	0.8%	0.39%
C/C=C/COc1ccc2ccccc2c1CNCCCCCCCCNCc1c(OC/C=C/C)ccc2ccccc12	16.7%	7.28%	1.19%
CCN(CCCN1CCCCC1)c1cc(C)nc(Nc2cc(Cl)ccc2C)n1	1.18%	1.77%	1.67%
Cc1cc(CNCCCCCNCc2cccc([N+](=O)[O-])c2)ccc1O	1.94%	1.39%	1.29%
Cc1ccccc1-c1cc(=O)c2cc(NC(=O)c3cccs3)ccc2o1	3.19%	1.54%	-8.62%

Structure (SMILES)	inhibition [1]	inhibition [2]	inhibition [3]
O=C(NCc1ccc(C(=O)NC2CCCCC2)cc1)c1ccc(O)c(-c2ccc(Cl)c(Cl)c2)c1	2.46%	1.38%	1.41%
O=c1ccc2ccc(F)c3c2n1CC3CN1CCC(NCc2ccc(-c3cccc(Cl)c3)nc2)CC1 (stereo unspecified)	26.2%	21.3%	14.9%
O=C1c2ccccc2CN1CCCN1CCC(Oc2ccc(F)cc2)CC1	-2.87%	-2.18%	-3.86%
Cc1c(C)n(C2CCCCC2)c2ncnc(OC3CCN(CC(=O)NC4CC4)CC3)c12	-0.52%	-3.58%	1.68%
CCN(CC)CCCN(C(=O)c1cc2c(C)nn(-c3ccccc3)c2s1)c1nc(-c2ccc(OC)cc2)cs1	10.5%	9.13%	8.72%
CCNC(=O)N1CCN(c2nc(-c3ccccc3)nc(COC)c2Cc2ccc(C)cc2)CC1	4.13%	-1.41%	3.78%
CC(=O)Nc1ccc2[nH]cc(C3CCN(CC4CCN(C(=O)/C=C/c5ccc(Cl)c(Cl)c5)CC4)CC3)c2n1	3.09%	0.87%	-1.1%
COc1cccc(COCC(O)CN(CCc2ccccn2)C(=O)c2ccccc2F)c1 (stereo unspecified)	2.13%	2.79%	2.65%
COc1cccc(C2CCN(CCN3CCC(NC(=O)c4ccc(-c5ccc(C(F)(F)F)cc5)cc4)CC3)CC2)c1	4.19%	5.8%	6.6%
CC(C)CNC(=O)c1cncc(-c2ccc(CNCCCc3ccccc3)cc2)c1	0.94%	-0.91%	-0.55%
COc1ccc(-c2cnc(N)c(-c3ccc(C(N)=O)cc3)c2)cc1OC	3.97%	3.4%	5.07%
O=S(=O)(NCCCN1CCOCC1)c1ccc2nccc(Nc3ccc(Oc4ccccc4)cc3)c2c1	-1.16%	-0.87%	-0.94%
C=CCc1cccc(OC)c1OCCCON1C(=N)N=C(N)NC1(C)C	-0.04%	0.37%	0.43%
Cc1ccc(C(=O)NCC2CCN(c3ccc(C(F)(F)F)cc3NC(=O)c3ccco3)CC2)cn1	2.76%	-2.99%	3.12%
CC(C)NCc1ccc(-c2cccc(CN3CCC(c4ccccc4)CC3)c2)c(C(=O)NCC2CCCCC2)c1	7.97%	8.3%	8.2%
CNCCNCc1cccc(-c2ccc(-c3nc4cccc(C)c4[nH]3)s2)c1	-0.6%	0.01%	-0.03%
O=C(NCCCCN1CCC(c2ccc3c(c2OCc2ccncc2)CCCC3)CC1)c1ccc(-c2ccc(C(F)(F)F)cc2)cc1	1.51%	1.48%	0.42%
O=C(NCc1ccccc1[S+]([O-])c1ccccc1CO)C(F)(F)F (stereo unspecified)	-1.33%	-0.32%	0.55%
CO/C(=C\C=C\c1cc2cc(Cl)ccc2[nH]1)C(=O)NCCCN1CCN(c2cc(Cl)ccc2OC)CC1	1.52%	1.33%	-1.6%
CCN(CCCN1CCCCC1)c1cc(C)nc(Nc2ccc(C)c(Br)c2)n1	4.08%	6.82%	7.62%
O=C(NC1CC1)c1ccc(N2CCOc3ccc(Cl)cc32)s1	2.19%	1%	1.54%
CCC(=O)OC(CCN(CC)CC)(c1ccccc1)c1ccccc1	1.98%	1.16%	1.58%
c1cncc(CCNCc2ccc(-c3cccc(-c4nc5ccccc5[nH]4)c3)cc2)c1	-0.73%	0.67%	-0.38%
